Assay outcomes as filed in PubChem BioAssay.
hcDAF12 agonist = H. contortus DAF-12 nuclear receptor activators, primary screen, cell-based, luminescence, HEK293, lit1-tk-luc reporter. HEK293 hcDAF-12 lit1-tk-luc reporter; 0% DMSO, 100% Δ7-dafachronic acid. activation, % at 6.8 µM. 1.4% of 370,000 active. AID 652067, 2013;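 active = activation above the mean of all tested compounds plus 3 SD, cut at about 5.5% in these data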;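 also: 100% = response to 3 µM Δ7-dafachronic acid high control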
SMARCA2 act = SMARCA2 (BRM) function activators, primary screen, cell-based, luminescence, high throughput. MG213 cells, MMTV-luciferase reporter, dexamethasone, overnight. activation, % at 9.1 µM. 1% of 370,000 active. AID 652017, 2013; in the data active = activation above about 7.8%;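 also: 0% = vehicle wells and 100% = reference activator wells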
DAX1 inh-1 = DAX1 (NR0B1) inhibitors, primary screen, cell-based, HEK293, Gal4-DAX1, luciferase luminescence; HEK293 Gal4-DAX1 luciferase reporter; Nuclear receptor subfamily 0 group B member 1 (Homo sapiens), P51843; AID 504766, 2011; 0.99% of 340,000 active; inhibition, % at 6.75 µM;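 active = inhibition above the mean over all tested compounds plus 3 SD, cut at about 4.2% in these data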;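 also: 0% = DAX1-transfected cells with DMSO and 100% = empty-vector control cells with DMSO; inhibition shows as a rise in luminescence from relieved DAX1 repression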
Target sequence (P51843 207-470 limits assumed): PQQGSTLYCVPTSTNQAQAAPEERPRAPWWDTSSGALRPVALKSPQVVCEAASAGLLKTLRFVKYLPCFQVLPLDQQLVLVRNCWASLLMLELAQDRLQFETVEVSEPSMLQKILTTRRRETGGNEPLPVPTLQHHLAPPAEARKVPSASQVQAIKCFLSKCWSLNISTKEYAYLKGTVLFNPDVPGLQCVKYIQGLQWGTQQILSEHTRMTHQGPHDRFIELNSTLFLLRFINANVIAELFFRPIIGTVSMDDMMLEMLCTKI
hgDAF12 agonist = H. glycines DAF-12 receptor agonists, primary screen, cell-based, luminescence, HEK293, GAL4 fusion, UAS-luciferase; Nuclear hormone receptor DAF-12 (Heterodera glycines), GAL4 fusion; HEK293 GAL4-hgDAF12 UAS-luciferase reporter, agonist luminescence; normalized to butyrate control; activation, % at 6.8 µM; 1.8% of 370,000 active;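 active = activation above a cutoff set at the mean of all screened compounds plus 3 SD, cut at about 10% in these data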;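 also: 0% = DMSO wells and 100% = sodium butyrate wells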
ssDAF-12 act = S. stercoralis DAF-12 nuclear receptor activators, primary screen, cell-based, luminescence, HEK293, GRIP1 co-expression, lit1-tk-luc | Nuclear hormone receptor DAF-12 (Strongyloides stercoralis) | activation, % at 6.8 µM | HEK293 ssDAF-12/GRIP1 lit1-tk-luc reporter; % of 3 µM dafachronic acid response | 1% of 370,000 active;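 active = activation above the mean over all tested compounds plus 3 SD, cut at about 0.9% in these data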;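 also: 0% = DMSO-only wells and 100% = 3 µM delta7-dafachronic acid wells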
DAX1 inh-2 = DAX1 (NR0B1) inhibitors on StAR promoter, primary screen, cell-based, luminescence, SF-1 (NR5A1), full-length DAX-1 | HEK293T StAR-luciferase reporter, SF-1/DAX-1 repression relief | inhibition, % at 6.8 µM | 1.1% of 370,000 active;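 active = inhibition above the mean over all tested compounds plus 3 SD, cut at about 3.6% in these data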;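 also: 0% = DAX-1 cells with DMSO and 100% = cells lacking DAX-1 with DMSO; higher inhibition means more luminescence from relief of DAX-1 repression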
Starred values were filed as active, the others as inactive; / = no result shown. This is a sample that favours compounds with a hit; in the whole collection about 4.8% have one here.

SMILES	hcDAF12 agonist	SMARCA2 act	DAX1 inh-1	hgDAF12 agonist	ssDAF-12 act	DAX1 inh-2
O=c1[nH]c(CSc2ccccn2)nc2c1oc1ccccc12	4	7.8*	-1	12*	0	4.4*
N#Cc1ccc(S(=O)(=O)N2CCCc3nc(-c4ccc(F)cc4)ccc32)cc1	4	-2	/	0	1.7*	0
CCc1nc(C)ccc1OCC(=O)N1CCc2c([nH]c3ccccc23)C1c1ccccn1 (stereo not given)	0	-1	-1	-2	-1	-1
Cc1ccsc1/C=N/Nc1nc(Cl)c(Cl)cc1Cl	5	-1	2	7	0	0
CC(C)CN(CCNC(=O)CN1C(=O)CSc2ccc(S(=O)(=O)N3CCOCC3)cc21)CC(C)C	0	0	2	1	-1	0
Cc1ccc(-c2cc(C(=O)NC3CCCC3)no2)cc1	2	4	1	13*	0	3
CCCCCCCCN1C(=O)[C@@H](CC(=O)NCCCCc2ccccc2)C[C@@]2(C(=O)OC)C1=C[C@H](C1CCCC1)O[C@@H]2C	0	-1	/	2	0	0
O=C1CCC[C@H]2Cc3nc4cc5c(cc4cc3C[C@]23CCCN13)OCO5	1	/	/	4	-1	/
COc1cc(NC(=O)c2nccnc2N)cc(C(=O)Nc2cccc(C(F)(F)F)c2)c1	0	-2	1	1	0	1
O=C1NC(=O)c2c(Br)c(Br)c(Br)c(Br)c21	1	-5	1	2	1.0*	0
CCCCCNC(=O)C(c1ccc(-c2ccccc2)cc1)n1c(=O)c(-c2cc3ccccc3[nH]2)nc2ccccc21 (stereo not given)	6.0*	-2	/	6	1.2*	2
CC1OC(Nc2ccc(N=Nc3ccccc3)cc2)C(O)C(O)C1O (stereo not given)	3	0	-1	-2	-1	0
Cc1nn(-c2ccccc2)c(C)c1C(=O)NCCc1ccc(Cl)cc1	-3	1	0	5	-1	-1
CC1CCC(NC(=O)C2CCN(c3cnccn3)CC2)CC1 (stereo not given)	-1	-1	7.1*	0	-1	0
c1ccc(Cn2c(SCC3CCC3)nnc2-c2cccnc2)cc1	2	1	/	3	-1	0
COc1ccc(OC)c2sc(N3CCCCC3)nc12	0	3	1	11*	-1	-1
COc1ccc(NC(=O)CCN2CCN(S(=O)(=O)c3ccc(C(C)C)cc3)CC2)cc1	-3	-5	-2	-2	1.2*	-1
Cc1cccc(-c2cccc3c4c([nH]c23)[C@@H]2C[C@H](N(C)C(=O)c3ccccc3C)[C@H]([C@H](C)O)C(=O)N2CC4)c1	-2	1	/	-1	-1	0
CCC(C)(C)NC(=O)CN(Cc1cccs1)C(=O)CNS(=O)(=O)c1ccc(C)cc1	0	-3	6.4*	0	-1	-1
CCn1cc(C(=O)NCCCN2CCN(C)CC2)c(=O)c2cc(S(=O)(=O)N3CCc4ccccc4C3)ccc21	1	-2	3	-2	1.5*	0
CCN1CCCC1CNC(=O)Cn1cc2c(n1)CCC(C)C2 (stereo not given)	3	2	4.5*	3	-1	0
O=C(Nc1nnc(SCC(=O)N2CCCc3ccccc32)s1)c1cccc2ccccc12	-2	-3	1	5	-1	1
CCOC(=O)C(C)Sc1nc2c([nH]c3ccccc32)c(=O)n1C (stereo not given)	2	-5	2	-2	0	1
CCCC/C=C1/[C@H](c2ccccc2)N(C)C2=N[C@H](c3ccccc3)CC(=O)N21	-3	/	/	-1	-2	/
O=C1CCCc2c1sc1nc3n(c(=O)c21)CCCCC3	1	2	2	10*	-1	1
SMILES	hcDAF12 agonist	SMARCA2 act	DAX1 inh-1	hgDAF12 agonist	ssDAF-12 act	DAX1 inh-2
CCOn1c(=O)c(-c2cccs2)[n+]([O-])c2ccccc21	1	1	5.2*	0	-1	-1
Cc1nc(N)sc1C(=O)Nc1ccccc1	5	-1	3	8	0	2
O=C(NNC(=O)C1CC=CCC1)c1ccccc1Br (stereo not given)	0	1	3	1	-1	0
COC(=O)C[C@H]1CC[C@H]2[C@H](COc3ccc(NS(=O)(=O)c4cccc(F)c4)cc3C(=O)N2C)O1	0	-4	/	4	0	-1
CCOC(=O)N(C)[C@H]1C[C@H]2c3cc(-c4ccccc4C)ccc3CCN2C[C@H]1[C@H](C)O	-6	-6	/	-8	-2	-5
CCOc1ccccc1C(=O)NN1C(=O)CCC1=O	4	-3	3	4	1.0*	0
Cc1cc(=O)[nH]c(N/N=C/c2ccc(N(C)C)cc2)n1	-1	-1	0	1	-1	0
COc1ccccc1-c1nc(-c2ccc(Br)cc2)no1	5.8*	4	2	9	1.5*	1
COC(=O)c1ccccc1NC(=O)CS(=O)(=O)Cc1nc(-c2ccc(C)cc2)oc1C	3	-1	-1	-2	1.1*	1
CC(Sc1nnc(Nc2ccccc2)s1)C(=O)Nc1nc(-c2ccccc2)cs1 (stereo not given)	3	-1	5.0*	0	-1	1
CC(C)(C)OC(=O)N1CCN(C(=O)c2[nH]cnc2C(=O)Nc2cccc(Cl)c2)CC1	0	0	5.9*	4	-1	0
COCCCNC(=O)C[C@H]1C[C@@]2(C(=O)OC)C(=C[C@H](COCc3ccccc3)O[C@@H]2C)N(Cc2ccc(Cl)cc2Cl)C1=O	-3	-2	/	0	-2	0
O=C(Nc1nccs1)c1ccc(Br)s1	5.8*	2	1	10	0	3
Cc1occc1C(=O)NN=C1C2CC3CC(C2)CC1C3	4	5	3	9	1	4.0*
CCOC(=O)C(=CNc1ccc(C)cc1C)C(=O)OCC	-1	7	0	-1	-2	-1
COC(=O)C1CN(Cc2ccc(OC)cc2)CCS(=O)(=O)N1Cc1cn(CCOC(C)=O)nn1 (stereo not given)	1	-5	/	-4	-1	0
Cc1ccc(-c2nc3c4ccccc4ccn3c2Cc2ccsc2)cc1	4	1	/	9	1.4*	0
